Out of some 220,000 compounds screened, about 2,400 (1.1%) were called active. A call without a number means that no potency is given here. Another 7% or so got no clear call; they are omitted. Calls follow the shape of the dose curve; as a rule, active = well fitted inhibition curve with a large enough effect; inconclusive = small, poorly fitted or top-dose-only effect, or effect the other way; inactive = no such curve, though single readings can be large or run the other way. Many of the other results were omitted from the sample, so actives are more common in it than they were.
test: qHTS Multiplex Assay to Identify Dual Action Probes in a Cell Model of Huntington: Aggregate Formation (GFP); settings: PC12 HttQ103-GFP aggregates, Acumen cytometry, 40 h; series mostly up to 9.22 µM; also: nearly all actives have a fitted effect of over 60% in size
Source text: NIH Chemical Genomics Center [NCGC]
NIH Molecular Libraries Probe Production centers Network [MLPCN]
Assay Submitter (PI): Wei Zheng
Huntington's disease is a neurodegenerative disorder caused by a trinucleotide repeat expansion in Exon 1 of the Huntingtin gene. The CAG trinucleotide encodes glutamine and polyglutamine expansions cause cell death in selective areas of the brain. Huntington polyglutamine repeats have the tendency to form aggregates which are observable in later stages of the disease. The exact nature of the aggregates, whether toxic, protective, or insignificant, is unclear.
A stable PC12 cell line containing a gene fusion of Exon 1 of the Huntingtin gene linked to GFP under the control of the inducible ecdysone promoter were used as the cell-based model of Huntington Disease for high throughput screening. Exon 1 of the Huntingtin gene contained an expansion of 103 polyglutamines (Q103) which, when expressed, caused cell death and distinct, bright GFP aggregates. The amount of cell death and the size and intensity of GFP aggregates increased over time and induction level. The cell death were quantified with a measurement of ATP content in the cells. A maximal 40-50% of cell death was observed when the Huntington gene was induced in this cell line.
We optimized this assay in a homogeneous 1536 well format. A quantitative high throughput screen (qHTS) was conducted on the PC12 cells which were induced to express the toxic fusion construct. Small molecules which reduced aggregate formation were identified bu using a laser scanning cytometer calibrated to detect the aggregates in cell lysates.
PC12 cells stably containing a construct with an ecdysone inducible promoter expressing GFP fused to the exon 1 of HTTQ103 (Huntington protein which containing a 103 ployglutamine expansion) were used.
NCGC Assay Protocol Summary:
Sequence, Parameter, Description
1, Reagent, 5 uL 1500 cells/well 1536 TC treated White clear bottom plate
2, Compound, 23 nL Tebufenozide inducer (100 nM final) to all columns
3, Compound, 23 nL 40 uM to 0.5 nM Libraries
5, Reagent, 5 ul ATPLite cell death assay reagent
6, Detector, Aggregate quantitation by Acumen Explorer
Media consisted of phenol red free DMEM + 5% equine serum (Hyclone # SH30072.03 ), 5% supplemented Bovine Calf Serum (Hyclone # SH30074.03 ), 1x pen/strep, no G418
Acumen Explorer was used to quantitate GFP aggregates using the following criteria: […] laser excitation, 500-530 nm emission, the PMT was set at a voltage of 450 volts, and objects ranging in size of […] in size having a signal of 6 STDEV above background were collected.
Control columns: 1 = DMSO, 2= 2 uM teb dilns (1:1), 4 = 100 nM Teb inducer. Sample columns received 100 nM Teb.
Potency is read from the fitted curve at half-maximal effect.

Row | SMILES | Potency
1 | CCCCCn1c(=O)c(C(=O)NCc2ccccn2)c(O)c2ccccc21 | 31.6 µM (active)
2 | CN1CCCC(=C(c2cccs2)c2cccs2)C1 | inactive
3 | CN1CCN(/N=C/c2c[nH]c3ccccc23)CC1 | inactive
4 | CC(Cc1ccccc1)NC=O (stereo not given) | inactive
5 | CCCCC(=O)N/N=C/c1c(O)n(CCC2=CCCCC2)c(=O)[nH]c1=O | inactive
6 | Cc1ncc(CC(=O)n2cc(C(=O)c3cc(Cl)ccc3O)cn2)s1 | 14.1 µM (active)
7 | CCCCC(=O)N/N=C/c1c(O)n(-c2ccccc2)c(=O)[nH]c1=O | inactive
8 | CC[N+]1(CCOC(=O)C(O)(c2ccccc2)c2ccccc2)CCCCC1 | inactive
9 | CC1C2Cn3c(nc4ccccc43)C1N(C)O2 (stereo not given) | inactive
10 | O=C(N/N=C/c1ccc([N+](=O)[O-])o1)c1cc([N+](=O)[O-])cc([N+](=O)[O-])c1O | inactive
11 | COc1ccc(-n2c(-c3ccccc3)nc3ccccc3c2=O)cc1 | inactive
12 | CCCCC(=O)N/N=C/c1c(O)n(CC)c(=S)n(CC)c1=O | 3.98 µM (active)
13 | C=CCN1CCC23c4c5ccc(O)c4O[C@H]2C(=O)CC[C@@]3(O)C1C5 (stereo not given in full) | inactive
14 | COC([CH2][Hg])CNC(=O)c1ccccc1OCC(=O)O (stereo not given) | inactive
15 | CC(C)c1ccc(-n2c(O)c(/C=N/N3CCOCC3)c(=O)[nH]c2=S)cc1 | inactive
16 | c1ccc2sc(SNC3CCCCC3)nc2c1 | inactive
17 | O=Cc1cn(Cc2ccc(F)cc2Cl)c2ccccc12 | 10 µM (active)
18 | COc1cccc(CN2CCCC(C(=O)c3ccccc3SC)C2)c1O (stereo not given) | inactive
19 | CCCCCn1c(=O)c(C(=O)Nc2c(C)n(C)n(-c3ccccc3)c2=O)c(O)c2ccccc21 | inactive
20 | CCCn1c(C(=O)c2ccccc2OC)nc2ccccc21 | inactive
